Reference: the supplement of paper PMC7156485
± gives the standard deviation of the averaged measurements.

Columns and labels:
Settings in all cases: concentration: 10 µM; 24 h
[1] = test system: HCC1569; test: cell number relative to DMSO (% of DMSO); higher = more cells (less growth inhibition / toxicity)
Summary of the method: (§1)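 HCC1569 and TDF cells were seeded at 800 per well in 384-well plates in RPMI with 10% FBS and treated with compounds at 10 µM for 24 h at 37 °C, in triplicate. After fixation in 3.7% formaldehyde, cells were stained with a rabbit anti-H1.0 antibody, an AlexaFluor 647 secondary and DAPI, and six fields per well were imaged at ×10. H1.0 nuclear intensity or cell number is given as percent of the plate control, using the median of replicates, with HCC1569 values smoothed for positional effects.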

[2] = test system: TDF; test: as above
Summary of the method: as §1

[3] = test system: TDF; test: H1.0 immunofluorescence intensity relative to DMSO (% of DMSO); higher = stronger H1.0 induction, active = 120 or more
Summary of the method: as §1

[4] = test system: HCC1569; test: H1.0 immunofluorescence intensity relative to DMSO (% of DMSO); higher = stronger H1.0 induction, active = 140 or more
Summary of the method: as §1
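Wherever H1.0 immunofluorescence intensity relative to DMSO is given: TDF is a line of transformed human dermal fibroblasts of mesenchymal origin.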
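Wherever cell number relative to DMSO is given: TDF denotes transformed human dermal fibroblasts of mesenchymal origin.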

Structure (SMILES) | cell number [1] | cell number [2] | H1.0 immunofluorescence intensity [3] | H1.0 immunofluorescence intensity [4]
CC1Cc2c(Cl)cc(C(=O)NC(Cc3ccccc3)C(=O)O)c(O)c2C(=O)O1 (stereo unspecified) [Ochratoxin A] | 107 | 92.7 | 103 (inactive) | 92.1 (inactive)
NC(CP(=O)(O)O)C(=O)O (racemic) | 105 | 104 | 82.6 (inactive) | 91.4 (inactive)
CC1(O)CC23CC(O)C4(O)C(CC(O)C4(C)C)C(C)(O)C2CCC1C3O (stereo unspecified) [Grayanotoxin III] | 99.6 | 102 | 91.9 (inactive) | 88.2 (inactive)
COc1cc(C2c3cc4c(cc3C(O)C3COC(=O)C23)OCO4)cc(OC)c1OC (stereo unspecified) [Podophyllotoxin] | 61.2 ± 1.9 | 10.1 ± 0.34 | 152 (active) | 128 (inactive)
O.O=P1(N(CCCl)CCCl)NCCCO1 (stereo unspecified) [Cyclophosphamide monohydrate] | 79.6 | 61.2 | 116 (inactive) | 103 (inactive)
Cn1ncnc1COc1nn2c(-c3c(F)cccc3F)nnc2cc1C1CCC1 | 102 | 100 | 93.6 (inactive) | 99.6 (inactive)
CCC1C2CC3C4N(C)c5ccccc5C45CC(C2C5O)N3C1O (stereo unspecified) [Ajmaline] | 101 | 86.8 | 96.9 (inactive) | 93.1 (inactive)
CCCCCC=CCC=CCC=CCC=CCCCC(=O)NCCc1ccc(O)c(O)c1 [Arachidonyl dopamine] | 87.9 | 91.8 | 94.9 (inactive) | 124 (inactive)
CC(=O)OC1CC2CCC3C(CCC4(C)C3CC([N+]3(C)CCCCC3)C4OC(C)=O)C2(C)CC1[N+]1(C)CCCCC1.[Br-].[Br-] (stereo unspecified) [Pancuronium.2Br] | 100 | 92 | 93.9 (inactive) | 102 (inactive)
